For one assay, the target named is Furin (Homo sapiens) (UniProt P09958). Briefly: Furin counterscreen qHTS for Zika virus inhibitors (AID 1347149). Note: nearly all actives have a fitted effect of over 70% in size. Note: potency is the fitted concentration of half-maximal effect. An outline of the steps:
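Fluorogenic cleavage of BOC-RVRR-AMC (2 microM final, Km ~15 µM) was monitored (ex 340, em 450 nm) at 37C after 15 min RT preincubation of 5 nM furin with compounds in HEPES pH 7.0 buffer with CaCl2 and Triton X-100. Percent inhibition was fitted to a 4-parameter Hill curve.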
(In general: A counterscreen serves to expose hits that act by an unwanted route or on another target.)

Assay [1] is described as follows: Confirmatory screen GU Rhodamine qHTS for Zika virus inhibitors qHTS (AID 1347157). Note: potency is the fitted concentration of half-maximal effect; nearly all actives have a fitted effect of over 70% in size. The method, boiled down:
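Compounds, tested up to 114 microM, were incubated for 15 minutes with 25 nM unlinked NS2B-NS3 protease at pH 8.0. Cleavage of 1.5 microM Rhodamine110 substrate was then followed by fluorescence for 15 minutes.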
Background: Quantitative high-throughput screening tests each substance at several concentrations.

Assay [2] in a line: Confirmatory screen NINDS Rhodamine qHTS for Zika virus inhibitors (AID 1347161). Note: potency is the fitted concentration of half-maximal effect; nearly all actives have a fitted effect of over 60% in size. The method, boiled down: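 qHTS dose-response: 25 nM linked protease, pH 8.0 Tris/Tween buffer, cpd titration, 15 min RT preinc, 1.5 microM Rhod110 peptide, 15 min reaction (~15% conversion), Ex480/Em540; 4-parameter Hill fit.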
In assay [3] the test system is Zika virus NS2B-NS3 protease (linked). In words: 384 well plate NINDS AMC confirmatory qHTS for Zika virus inhibitors (AID 1347163). Note: nearly all actives have a fitted effect of over 50% in size. Note: potency is the fitted concentration of half-maximal effect. The method, boiled down:
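Linked NS2B-NS3 protease (final 5 nM, 30 nM or 60 nM) was preincubated with compounds (final up to 1 mM) for ~15 minutes. Ac-VKTGKR-AMC substrate (final 30 microM) then reacted for 25 minutes at room temperature in the dark. Fluorescence (ex 355/em 460 nm) was normalized to no-enzyme and no-inhibitor controls.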

Assay [4] concerns Zika virus NS2B-NS3 protease (linked construct). In words: 384 well plate NINDS Rhodamine confirmatory qHTS for Zika virus inhibitors (AID 1347164).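 Note: fluorescence from protease cleavage of Ac-LKRR-rhodamine 110 substrate; potency is the fitted concentration of half-maximal effect; nearly all actives have a fitted effect of over 65% in size.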 An outline of the steps:
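Enzyme (final 5/30/60 nM) + cpd (DMSO), ~15 min; add Ac-LKRR-Rd 10 microM final; 25 min RT, dark; FI ex 485/em 538; normalized to no-enzyme, no-inhibitor ctrls; aprotinin intraplate ctrl.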

A short description of assay [5]: ZIKV-mCherry secondary qHTS for Zika virus inhibitors (AID 1347158). Note: top concentration of the series differs between compounds. The method, boiled down:
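Vero cells (5,000/well) were given compound, then infected with ZIKV-mCherry at MOI 1 for 48–72 h at 37 °C. After PFA fixation and Hoechst staining, imaging gave percent mCherry-positive cells. The positivity threshold was RFU above 450, 3 SD over negative controls.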

Assay [6] can be described thus: Tertiary RLuc qRT-PCR qHTS assay for Zika virus inhibitors (AID 1347169). Note: top concentration of the series differs between compounds; nearly all actives have a fitted effect of over 55% in size. The method, boiled down: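 Vero, 1,000 cells/well, o/n 37 C; cpd pinned in DMSO; ZIKV-RLuc Cambodian, MOI 1-2, 48-72 h 37 C; live-cell RLuc substrate, lum read at 1-1.5 h.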
Assay [7] has as its target Cytochrome P450 3A4 (Homo sapiens) (UniProt P08684). In words: qHTS Assay for Activators of Cytochrome P450 3A4 (AID 885). Note: nearly all actives have a fitted effect of over 65% in size. The method, boiled down:
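Steps: enzyme/substrate mix dispensed; compound added, 10 min RT; NADPH regeneration solution added, 60 min RT; luciferin detection buffer stops reaction; 20 min later luminescence measured.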

Structures are written as SMILES. Records with an inconclusive call do not appear. The source made the active and inactive calls. Calls come from the whole dose curve; as a rule, active = well fitted curve in the direction sought with a large enough effect; inconclusive = small, poorly fitted or top-dose-only effect, or another doubt; inactive = no such curve, though single readings can be large; an effect the other way counts as inactive or inconclusive.

Chain of Furin (Homo sapiens) (P09958 whole entry, looked up): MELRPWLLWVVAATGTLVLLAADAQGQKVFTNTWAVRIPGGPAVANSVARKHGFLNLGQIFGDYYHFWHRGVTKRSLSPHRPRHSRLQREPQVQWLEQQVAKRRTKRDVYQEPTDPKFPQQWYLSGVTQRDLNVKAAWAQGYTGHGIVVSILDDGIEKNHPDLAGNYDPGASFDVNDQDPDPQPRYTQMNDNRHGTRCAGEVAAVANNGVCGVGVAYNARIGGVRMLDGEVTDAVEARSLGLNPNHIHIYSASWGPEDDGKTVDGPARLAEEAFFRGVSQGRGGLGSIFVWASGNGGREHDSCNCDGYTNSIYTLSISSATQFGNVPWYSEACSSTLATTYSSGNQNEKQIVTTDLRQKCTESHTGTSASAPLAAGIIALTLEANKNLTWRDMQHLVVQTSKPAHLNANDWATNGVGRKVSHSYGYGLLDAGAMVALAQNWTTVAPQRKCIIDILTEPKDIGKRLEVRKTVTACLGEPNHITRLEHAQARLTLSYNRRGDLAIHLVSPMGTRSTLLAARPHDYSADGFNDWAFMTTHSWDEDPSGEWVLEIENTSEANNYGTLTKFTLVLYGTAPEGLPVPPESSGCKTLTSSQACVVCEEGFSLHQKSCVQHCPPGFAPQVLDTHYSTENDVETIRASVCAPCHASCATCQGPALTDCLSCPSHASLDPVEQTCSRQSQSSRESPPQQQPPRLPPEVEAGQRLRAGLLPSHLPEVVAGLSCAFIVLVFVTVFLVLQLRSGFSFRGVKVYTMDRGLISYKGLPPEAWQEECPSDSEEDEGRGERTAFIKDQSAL
Chain of Cytochrome P450 3A4 (Homo sapiens) (P08684 whole entry, looked up): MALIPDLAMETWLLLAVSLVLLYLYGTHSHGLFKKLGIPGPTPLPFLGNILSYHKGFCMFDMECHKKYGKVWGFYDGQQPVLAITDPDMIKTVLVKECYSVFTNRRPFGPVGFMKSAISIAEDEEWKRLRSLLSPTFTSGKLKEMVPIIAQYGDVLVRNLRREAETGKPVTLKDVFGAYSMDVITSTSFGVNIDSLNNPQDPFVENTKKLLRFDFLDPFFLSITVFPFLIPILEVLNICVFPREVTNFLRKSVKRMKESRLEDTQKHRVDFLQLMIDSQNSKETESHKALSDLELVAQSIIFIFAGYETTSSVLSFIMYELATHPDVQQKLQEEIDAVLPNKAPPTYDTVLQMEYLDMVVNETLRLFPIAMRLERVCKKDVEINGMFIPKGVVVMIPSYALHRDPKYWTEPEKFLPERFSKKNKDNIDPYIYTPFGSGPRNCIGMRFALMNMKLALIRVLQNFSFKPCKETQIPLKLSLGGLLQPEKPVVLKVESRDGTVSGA

For the compound `Cc1ccc2nc(NS(=O)(=O)c3ccc(Cl)cc3)c(Nc3ccc(C(=O)O)cc3)nc2c1`, the Potency entry with Furin (Homo sapiens) is “inactive”. Further, the Potency in assay [1] is 3.55 µM (active); in assay [2] it was 3.16 µM (active); in assay [3], 141 µM (active); in assay [4], 12.6 µM (active).

For `Cc1ccc2nc(-c3ccc(N=Nc4cc(S(=O)(=O)O)c5ccccc5c4O)cc3)sc2c1S(=O)(=O)O`, the Potency in the assay with Furin (Homo sapiens) was 59.1 µM (active); in assay [1] it was 3.16 µM (active); in assay [4] it was 15.8 µM (active). The Potency entry in assay [5], in assay [3] and in assay [6] was “inactive” throughout.

Regarding `O=C(Nc1ccccc1)c1ccc2c(O)c(S(=O)(=O)c3ccc(Cl)cc3)c(=O)[nH]c2c1`, the Potency result (with Furin (Homo sapiens); in assay [5]; in assay [6]) was “inactive” in each case. The Potency was 22.4 µM (active) in assay [1] and 398 µM (active) in assay [3].

With `COc1ccc(-c2cc(=O)c3c(O)cc(O)c(-c4cc(-c5cc(=O)c6c(O)cc(O)cc6o5)ccc4OC)c3o2)cc1`, the Potency result (in assay [7]; in the assay with Furin (Homo sapiens); in assay [6]) was “inactive” throughout. The Potency in assay [1] was 25.1 µM (active); in assay [2] it was 25.1 µM (active); in assay [3] it was 112 µM (active).
